The text below walks through data of ChEMBL document CHEMBL3988442, “University of Dundee, Small-Polar-MMV Screening Library” (2021).

Among all 48,000 compounds or so, about 13,000 (27%) showed an effect of 50% or more. The list shows a part of the results.

For this assay, the system named is Wolbachia pipientis. Put plainly: Anti-Wolbachia Cell-Based Screen. Format: functional. Further details: scale not given: in the data most compounds retested in dose-response had high values. As to conditions: 5 µM.
`CCn1cnnc1CN(C)C(=O)c1cc(COc2cccc(F)c2)[nH]n1`: the “Percent Effect” value was -21.78%.
To `CN(Cc1ccc(C#N)cc1)C(=O)c1ccnc(OC2CCC2)c1` belongs -4.84%.
With `CC(=O)c1c(F)cccc1NC1CCN(S(=O)(=O)C2CC2)CC1`, the “Percent Effect” value is 15.22%.
As for `CCCc1n[nH]c(C2CN(CCNS(=O)(=O)CC)CCO2)n1` (stereo unspecified), the figure is 14.03%; as for `Cc1c(C(=O)N[C@@H]2CC[C@@H](N3CCCC3)[C@@H]2O)[nH]c2ccc(F)cc12`, 79.42%.
Take `CCCNCc1cc2c(C)cc(C)cc2n2c(=O)n(C)nc12`: the “Percent Effect” value is -10.06%.
As for `CC(=O)N1CC=C(n2c(=O)[nH]c3ccccc32)CC1`, the figure is 120.7%.
To `Cn1cc(C(=O)N2CC[C@@H]3[C@@H]2CCN3c2ncc(F)cn2)cn1.O=C(O)C(F)(F)F` belongs 3.256%.
For `CCCN1CCC(CC(=O)NCc2cc(O)ncn2)CC1`, the “Percent Effect” value is given as -6.133%.
As for `O=C(Nc1ccccn1)c1nc(N2CCCC2)ncc1Cl`, the figure is -4.003%; as for `CC(C)CN(CCc1ccccc1)Cc1nc2c(cnn2C)c(=O)[nH]1`, 122.3%; as for `O=C1N(CCc2ccccc2)CCCC1(O)CNCc1ccc(F)cc1` (stereo unspecified), 10.95%.
To `COc1cccc2c1CCCCN2C(=O)c1oc(C)nc1C` belongs -10.05%; to `CCOc1ccc(Cl)c(C(=O)NCc2ccc(C(=O)NC)cc2)n1`, -13.09%; to `O=C(NCc1ccccc1CN1CCCC1=O)Nc1nccs1`, -2.659%.
`CS(=O)(=O)NC[C@]12COC[C@H]1CN(C(=O)Cc1ccccc1F)C2`: the “Percent Effect” value turned out to be 6.41%.
Consider `O=C1N(c2ccc(Br)cc2)Cc2nc(=O)[nH]n21`, for which the “Percent Effect” value was 13.29%.
To `N#Cc1ccc(CNC(=O)NC2CCN(CC(F)F)CC2)cc1` belongs 3.671%; to `CCCN1CCC(c2nc3ccc(-c4cccc(F)c4)cn3n2)CC1.O=C(O)C(F)(F)F`, 109.7%; to `CC(C(=O)O)N1CC2(CCC1=O)CCN(C/C=C/c1ccccc1)CC2` (stereo unspecified), -24.48%.
As to `Cn1cnc2c1CCN(CCS(=O)(=O)c1ccccc1)C2`, the “Percent Effect” value was 2.795%.
For the compound `CCS(=O)(=O)NCCNc1c(C#N)cnc2c(F)cc(F)cc12`, the “Percent Effect” value is recorded as 9.088%.
With `COCCn1c2c(ccc1=O)CCN(Cc1ccoc1)CC2`, the “Percent Effect” value is given as 106.6%.
As for `CCC(C)CN1CCC(n2cc(C3CCCC3)nn2)CC1` (stereo unspecified), the figure is -13.12%.
As for `Cc1ccc(-c2cc(-c3nc(CN4CCN(C)CC4)no3)[nH]n2)s1`, the figure is -11.14%; as for `O=C1CCN(C(=O)C2(c3ccc(F)cc3)CCCCC2)CCN1`, -15.47%; as for `Cc1nc(Cn2c3c(ccc2=O)CC(NC(N)=O)CC3)cs1` (stereo unspecified), 99.56%.
As for `CCCC(NC(=O)c1cc(C)ccc1C)c1nnn[nH]1` (stereo unspecified), the figure is -4.44%; as for `O=c1ccn(Cc2nc(-c3ccccc3F)cs2)c(=O)[nH]1`, -9.097%.
As for `O=C1CCCCN1Cc1cccc(NC(=O)N2CCSCC2)c1`, the “Percent Effect” value is reported as 7.58%.
As for `COc1cc(F)ccc1C(C(=O)O)N(C)Cc1ccon1` (stereo unspecified), the figure is 19.52%; as for `Cc1ccc(O)c(CN2CCCCC2CCN2CCOCC2)c1` (stereo unspecified), 102.9%.
On to `N#Cc1cccn(CCOc2ccc(Cl)cc2)c1=O`, for which the “Percent Effect” value is reported as 1.787%.
As for `Cc1ccccc1SCC(=O)N[C@H]1CC[C@H](n2cnnc2)CC1`, the figure is -8.466%.
With `Cc1cc(CNC(=O)c2ccno2)c(C)o1`, the “Percent Effect” value came to 94.7%.
Consider `O=S1(=O)c2cnccc2OC(COc2ccccc2)CN1CC1CC1` (stereo unspecified), for which the “Percent Effect” value stood at 96.1%.
To `CCNC(=O)[C@@H]1CCCN1C(=O)c1cccc(CCC(C)(C)O)c1` belongs 104.5%; to `CCCc1n[nH]c(C2CN(C(=O)C3=COCCC3)CCO2)n1` (stereo unspecified), -2.018%.
To `COCC1CN(S(=O)(=O)c2ccc(C)cc2)Cc2c1cnn2C.O=C(O)C(F)(F)F` (stereo unspecified) belongs 14.09%; to `NC(=O)c1cc(C2CCCN(C(=O)CCc3ccncc3)C2)n[nH]1` (stereo unspecified), 120%; to `CN1CCC2(Cc3ccccc3CN(C(=O)c3ccc(Cl)cc3)C2)C1` (stereo unspecified), 111.1%.
Regarding `Cc1cc(C(=O)NCCn2nc3ccccn3c2=O)[nH]n1`, the “Percent Effect” value was -11.84%.
To `CCN(Cc1ccncc1)C(=O)c1cn(CCCc2ccccc2)nn1` belongs -1.571%; to `CC(NC(=O)NCc1cscn1)c1ccc(N2CCOCC2)cc1` (stereo unspecified), -18.24%; to `CCC(CC)c1cc(C(=O)N2CCN(CC(N)=O)CC2)on1`, 14.59%.
To `CCN1CC[C@]2(CN(Cc3nccs3)C[C@H]2c2ccccc2)C1=O.O=C(O)C(F)(F)F` belongs -7.222%; to `COCC1CN(c2ccc(C)nn2)Cc2cnn(C)c21.O=C(O)C(F)(F)F.O=C(O)C(F)(F)F` (stereo unspecified), 88.37%.
As for `CCCN(C)c1ccc(C(=O)NCc2ccnc(C)n2)cc1`, the “Percent Effect” value is 14.15%.
To `CC(c1cccnc1)N1CCN(CCc2ccccn2)CC1` (stereo unspecified) belongs -1.072%.
In the case of `Cc1ccc(C)c(OCc2cc(C(=O)N(C)Cc3nonc3C)no2)c1`, the “Percent Effect” value was -9.317%.
As for `N#Cc1ccc(C(=O)N2CCC3(CC2)C(=O)Nc2ccccc23)cn1`, the figure is -3.857%.
